Screens as filed in PubChem BioAssay.
Vaccinia mCherry: inhibitors of vaccinia virus infection (mCherry reporter signal); Vaccinia virus mCherry reporter infection, fluorescence; actives 0.63% (n = 310,000); Potency, µM (doses to about 36.5 µM), actives largely listed as inhibitors; calls by dose curve; tested in A549 cells; also: nearly all actives have a fitted effect of over 35% in size
Lassa entry inh: Lassa virus entry inhibition | Lassa virus pseudotype entry inhibition, cell reporter | Potency, µM (top dose mostly 37.9 µM), most hits filed as inhibitors | actives 1.2% (n = 300,000) | AID 540256; calls by dose curve; tested in HEK293 cells; also: nearly all actives have a fitted effect of over 50% in size
VACV Venus inh: inhibitors of vaccinia virus (Venus reporter). Vaccinia virus Venus reporter expression, fluorescence. Potency, µM (doses to about 36.5 µM), most hits filed as inhibitors. actives 0.46% (n = 330,000). AID 720580; calls by dose curve; tested in A549 cells; also: nearly all actives have a fitted effect of over 30% in size
HCMV inh: human cytomegalovirus inhibition; HFF cells, HCMV-luciferase reporter, 72 h; active compounds read low; activity change, negative = inhibition, % at 57.5 µM; actives 4.5% (n = 410,000); AID 1259415; in the data active = activity change below about -60%; inconclusive = no clear call, values can overlap the other calls; inactive = above about -39%
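Screen run at 2 compound doses on HFFs infected with reporter HCMV, MOI 1 PFU/cell. Luciferase activity from cell lysates at 72 h post infection gave inhibition relative to buffer-only and Salinomycin wells.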
MARV entry inh: blocks Marburg virus binding to or entry into cells; actives 1.8% (n = 300,000); Marburg virus pseudotyped entry inhibition, cell reporter; Potency, µM (highest dose often 37.8 µM), usual class: inhibitors; calls by dose curve; tested in HEK293 cells
FMDV inh: foot and mouth disease virus antiviral activity; FMDV antiviral cell-based qHTS; Potency, µM (doses to about 57.9 µM), hits mostly inhibitors; actives 1.2% (n = 410,000); calls by dose curve; tested in HEK293T cells; also: read-out not given here; nearly all actives have a fitted effect of over 45% in size
Numbers stand for hits; [ ] = another dose, or the depositor's remark. Hits are enriched below; roughly 6.5% of the tested compounds scored in any of these assays.

Results for O=S(=O)(c1ccc(Cl)cc1)N1CCN(c2ncnc3sccc23)CC1 ?
Vaccinia mCherry: inactive; Lassa entry inh: inconclusive; VACV Venus inh: inactive; HCMV inh: -69; MARV entry inh: inconclusive; FMDV inh: 14µM

What do the screens show for `COc1ccc(OC)c(/C=C/c2ccc3ccccc3n2)c1`?
Vaccinia mCherry: inactive; VACV Venus inh: inactive

How did Cn1c(=O)c2c(nc(NCc3ccccc3)n2Cc2ccccc2)n(C)c1=O do in these assays?
Vaccinia mCherry: inactive; Lassa entry inh: inactive; VACV Venus inh: inconclusive; HCMV inh: inactive; MARV entry inh: inactive; FMDV inh: inactive

What do the screens show for `COc1ccccc1CN1CCOc2ccc(C(C)(O)CN(C)C)cc2C1` (stereo not given)?
Vaccinia mCherry: inactive; VACV Venus inh: inactive; FMDV inh: inactive

How did Cc1cc(CN2CCCC(C(=O)Nc3cccc(-n4cccn4)c3)C2)cc(C)c1O (stereo not given) do in these assays?
Vaccinia mCherry: inactive[7.34 µM]; VACV Venus inh: inactive[7.34 µM]; HCMV inh: inactive; FMDV inh: inconclusive

Results for CCc1ccc(/C=C2/Sc3ccccc3N(CC(=O)NCCCN3CCOCC3)C2=O)cc1 ?
HCMV inh: -60.3; FMDV inh: inactive

How did COC(=O)c1ccc(NC(=O)C2C3C=CC(C3)C2C(=O)O)cc1 (stereo not given) do in these assays?
HCMV inh: -98; FMDV inh: inactive

Results for C[C@H](CO)N1C[C@H](C)[C@H](CN(C)C(=O)Cc2ccncc2)Oc2ncc(Br)cc2C1=O ?
Vaccinia mCherry: inconclusive; VACV Venus inh: 8.9µM; HCMV inh: inactive; FMDV inh: inactive

How did CCC1(O)C(=O)OCc2c1cc1n(c2=O)Cc2cc3c(N)cccc3nc2-1 (stereo not given) do in these assays?
Vaccinia mCherry: inactive; Lassa entry inh: inconclusive; VACV Venus inh: inconclusive; HCMV inh: -98; MARV entry inh: inconclusive; FMDV inh: inactive

What do the screens show for `CCOC(=O)/C=C/C(=O)Nc1ccccc1-c1ccccc1NC(=O)/C=C/C(=O)OCC`?
Vaccinia mCherry: inactive; Lassa entry inh: 13µM; VACV Venus inh: inactive; HCMV inh: -98; MARV entry inh: inconclusive; FMDV inh: inconclusive

How did Cc1ccc2nc(-c3ccc(NC(=O)COC(=O)c4ccco4)cc3)sc2c1 do in these assays?
Vaccinia mCherry: inconclusive; Lassa entry inh: 2.24µM; VACV Venus inh: inactive; HCMV inh: inactive; MARV entry inh: 1.26µM; FMDV inh: inactive

Results for COc1ccc(NC(=O)c2cc(-c3cc(Cl)ccc3C)n[nH]2)cn1 ?
Vaccinia mCherry: inactive; VACV Venus inh: inactive; HCMV inh: inactive; FMDV inh: inactive

Results for c1ccc(CN(Cc2ccccc2)c2c3c(nc4ncnn24)CCC3)cc1 ?
HCMV inh: -94; FMDV inh: inactive

What do the screens show for `CCOC(=O)C1=C(O)/C(=C\c2ccc(CNC(=O)C(=O)Nc3ccccc3)o2)N=C1C`?
Vaccinia mCherry: inactive; Lassa entry inh: inactive; VACV Venus inh: inactive; HCMV inh: -73.9; MARV entry inh: inactive; FMDV inh: inactive

How did Cc1[nH]c2ccccc2c1C(=O)CSc1nc2ccccc2c(=O)n1-c1ccccc1F do in these assays?
HCMV inh: -88.7

Results for COC(=O)CC=C1c2ccccc2[C@@H](OC)[C@@H]1C ?
Lassa entry inh: inconclusive; MARV entry inh: inactive

How did O=C(NCc1ccc2c(c1)OCO2)[C@H]1[C@H](CO)[C@H]2Cn3c(cccc3=O)[C@@H]1N2Cc1ccccc1 do in these assays?
HCMV inh: inactive

How did CCn1c(/C=C\c2ccccc2C)nc2ccccc2c1=O do in these assays?
Vaccinia mCherry: inactive; VACV Venus inh: inactive; HCMV inh: inactive; FMDV inh: inactive

What do the screens show for `COc1ccc(CN2CCN(Cc3ccc(C)cc3)CC2)c(OC)c1`?
Vaccinia mCherry: inactive; Lassa entry inh: inactive; VACV Venus inh: inactive; HCMV inh: inactive; MARV entry inh: 10µM; FMDV inh: inactive

How did Cc1ccc2c(=O)cc(CSc3ncn[nH]3)[nH]c2c1C do in these assays?
Vaccinia mCherry: inactive; Lassa entry inh: inactive; VACV Venus inh: inactive; HCMV inh: inactive; FMDV inh: inactive

What do the screens show for `COc1ccc2[nH]c3c(N4CC(C)OC(C)C4)ncnc3c2c1` (stereo not given)?
Lassa entry inh: inactive; HCMV inh: inconclusive; MARV entry inh: inactive; FMDV inh: inactive

What do the screens show for `Cc1ccc(S(=O)(=O)N2CCN(c3ncnc4sccc34)CC2)cc1C`?
Vaccinia mCherry: inconclusive; Lassa entry inh: inconclusive; VACV Venus inh: inconclusive; HCMV inh: -72; MARV entry inh: inconclusive; FMDV inh: 11µM

Results for Cc1ccc2nc(-c3ccc(NC(=O)COC(=O)c4ccc([N+](=O)[O-])o4)cc3)sc2c1 ?
Vaccinia mCherry: inactive; Lassa entry inh: 7.08µM; VACV Venus inh: inactive; HCMV inh: inconclusive; MARV entry inh: 3.98µM; FMDV inh: inactive

What do the screens show for `Cc1cnc2c(C)cccc2c1/C=C/c1ccc(N(C)C)cc1`?
Vaccinia mCherry: inactive; VACV Venus inh: inactive

Results for COP(=O)(OC)c1ccc(NCc2cc(O)ccc2O)cc1 ?
Vaccinia mCherry: inactive; Lassa entry inh: inactive; VACV Venus inh: inactive; HCMV inh: inconclusive; MARV entry inh: 4.5µM; FMDV inh: inactive

Results for O=C(c1ccc(CS(=O)c2ccccc2Cl)o1)N1CCN(C2CCCCC2)CC1 (stereo not given) ?
Vaccinia mCherry: inactive; VACV Venus inh: inactive; HCMV inh: -101; FMDV inh: inactive

How did Cc1ccc(NC(=O)C2CCN(S(=O)(=O)c3c(C)noc3/C=C/c3ccco3)CC2)nc1 do in these assays?
Vaccinia mCherry: inactive; Lassa entry inh: inconclusive; VACV Venus inh: inactive; HCMV inh: -93.6; MARV entry inh: inconclusive; FMDV inh: 35.5µM

Results for COc1ccc(-c2ccc(CN3C(CC(C)C)C(=O)N(Cc4cn(CCC5OCCO5)nn4)CCS3(=O)=O)cc2)cc1OC (stereo not given) ?
Vaccinia mCherry: inactive; VACV Venus inh: inactive; HCMV inh: -62; MARV entry inh: inconclusive; FMDV inh: inactive

Results for CCO[C@H]1OC(C(=O)NC2CC2)=C[C@@H](c2ccc3c(c2)OCO3)[C@@H]1CCCO ?
Vaccinia mCherry: inactive; VACV Venus inh: inactive; HCMV inh: inactive; FMDV inh: inactive
